The list is not random: actives were taken first. Their share in the collection is about 2%.
PKA-R1A act: activates the PKA-R1A holoenzyme complex | activation, % at 11.4 µM | P00514+P68181 | 340,000 tested, 0.083% active | AID 504707 | PKA-R1A dissociation, Cy5-IP20 fluorescence polarization; scaled: DMSO 0%, 113 µM cGMP 100%;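 active means percent activation above the mean of all tested compounds plus 3 SD, cut at about 19% in these data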;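 further: higher means more PKAc released from R1A so a rise in polarization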
MsrA act: bovine methionine sulfoxide reductase A activation. purified bovine MsrA, absorbance read-out. activation, % at 10.6 µM. 360,000 tested, 0.3% active; in the data active means activation above about 7.5%;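 further: 0% = vehicle and 100% = reference activator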
SUMO Mot1 rescue: inhibitors of SUMOylation pathway: yeast Mot1-301 growth rescue; S. cerevisiae Mot1-301 growth rescue, ATP luminescence, 38.5C; percent above DMSO median, 100 means doubled; growth rescue, % at 18.8 µM; 320,000 tested, 1% active;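 active means every valid replicate shows activation above 250% relative to neutral control wells; inactive means the rest, any valid replicate at or below 250%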;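 further: OY570 slx delta 5 strain wells were the positive control but not used for scaling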
MsrA inhibitor: inhibitors of bovine MsrA; 360,000 tested, 0.75% active; inhibition, % at 15.5 µM; purified bovine MsrA, absorbance read-out; in the data active means inhibition above about 4.5%;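 further: 0% = vehicle wells with enzyme and 100% = reference inhibitor wells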
PKA-R2B act: activators of human PKA-R2B complex | activation, % at 11.4 µM | AID 504700 | P22694+P31323 | 340,000 tested, 0.079% active | PKA-R2B holoenzyme dissociation, Cy5-IP20 fluorescence polarization; R2B truncated from residue 108, S112A mutant; 0% DMSO only, 100% 113 µM cGMP;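 active means activation above a cutoff set at the mean over all compounds plus 3 SD, cut at about 18% in these data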;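 further: higher means more holoenzyme dissociation and a rise in polarization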
Target sequence (P31323 whole entry, looked up, other chains not shown, the tested form may be a part): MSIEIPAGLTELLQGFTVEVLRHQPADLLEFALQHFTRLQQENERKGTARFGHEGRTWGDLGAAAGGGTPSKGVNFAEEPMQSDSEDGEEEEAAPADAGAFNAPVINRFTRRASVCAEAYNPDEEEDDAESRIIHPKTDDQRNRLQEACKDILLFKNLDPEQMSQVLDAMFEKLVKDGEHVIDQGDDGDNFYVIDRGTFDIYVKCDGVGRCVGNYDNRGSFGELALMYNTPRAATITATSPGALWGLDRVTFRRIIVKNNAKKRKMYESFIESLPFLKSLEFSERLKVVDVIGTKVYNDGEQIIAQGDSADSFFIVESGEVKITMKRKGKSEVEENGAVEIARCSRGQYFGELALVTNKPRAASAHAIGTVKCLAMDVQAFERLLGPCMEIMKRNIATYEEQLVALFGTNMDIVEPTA
* hit, by the source's call.

What do the screens show for `Cc1ccc(O)c(-c2cc(-c3cccc(Br)c3)n[nH]2)c1`?
PKA-R1A act: 4; MsrA act: -3; SUMO Mot1 rescue: 280*; MsrA inhibitor: 0; PKA-R2B act: 0

Results for O=C1OCCN1C(=O)[C@H]1[C@H](c2ccc([N+](=O)[O-])cc2)C(c2ccccc2)=NN1c1ccc(Br)cc1 ?
PKA-R1A act: -6; MsrA act: -2; MsrA inhibitor: 4.8*; PKA-R2B act: 2

Results for C/C(=N\Nc1ccccc1[N+](=O)[O-])c1ccccc1O ?
PKA-R1A act: -3; MsrA act: -10; SUMO Mot1 rescue: 1; MsrA inhibitor: 1; PKA-R2B act: 0

What do the screens show for `Cc1ccc(N=C2C(=O)Nc3ccccc32)cc1`?
PKA-R1A act: -13; MsrA act: -2; SUMO Mot1 rescue: -6; MsrA inhibitor: 0; PKA-R2B act: -4

Results for Cc1ccccc1CN1[C@@H](C)[C@H](c2ccccc2)Oc2cccc(N3CCCC(C)C3)c2S1(=O)=O (stereo partly specified) ?
MsrA inhibitor: -1

What do the screens show for `CCc1ccc(NC(=O)C2CC=CCC2C(=O)O)cc1` (stereo unspecified)?
PKA-R1A act: 0; MsrA act: -1; SUMO Mot1 rescue: -9; MsrA inhibitor: 0; PKA-R2B act: 3

How did Nc1[nH]c(N=NC(=O)c2ccccc2O)c2ccccc12 do in these assays?
PKA-R1A act: -1; MsrA act: -10; SUMO Mot1 rescue: 4; MsrA inhibitor: 4.6*; PKA-R2B act: -2

What do the screens show for `NS(=O)(=O)c1ccc(CCNC(=O)c2ccc(Cl)s2)cc1`?
PKA-R1A act: 8; MsrA act: -2; SUMO Mot1 rescue: 0; MsrA inhibitor: 0; PKA-R2B act: 8

Results for CCNC(=O)COc1ncnc2scc(-c3ccc(F)cc3)c12 ?
PKA-R1A act: -2; MsrA act: 1; SUMO Mot1 rescue: 2; MsrA inhibitor: 0; PKA-R2B act: -16

What do the screens show for `Cc1cccc(C2=NN(c3ccccc3)[C@@H](C(=O)N3CCOC3=O)[C@@H]2c2ccc([N+](=O)[O-])cc2)c1`?
PKA-R1A act: -1; MsrA act: -2; MsrA inhibitor: 5.5*; PKA-R2B act: -7

Results for CCN(CC)CCNC(=O)Cn1ncc2ccccc2c1=O ?
PKA-R1A act: -1; MsrA act: -8; SUMO Mot1 rescue: 776*; MsrA inhibitor: 0; PKA-R2B act: -4

How did COc1ccc(C2=CC3=C(Br)C(=O)C(C)(O)C(=O)C3=CO2)cc1 (stereo unspecified) do in these assays?
PKA-R1A act: 1; MsrA act: -4; SUMO Mot1 rescue: 1; PKA-R2B act: -4

What do the screens show for `O=C(c1cn(-c2ccccc2)nc1-c1ccc(Cl)cc1)N1CCOCC1`?
PKA-R1A act: -2; MsrA act: -3; SUMO Mot1 rescue: 331*; MsrA inhibitor: -1; PKA-R2B act: 8

Results for COCCNC(=O)CSc1ccccc1C(=O)NCC1CCCCC1 ?
PKA-R1A act: -9; MsrA act: 1; SUMO Mot1 rescue: active; MsrA inhibitor: 1; PKA-R2B act: -11

Results for Oc1ccccc1-c1cc(-c2ccc(F)cc2)n[nH]1 ?
PKA-R1A act: -11; MsrA act: -1; SUMO Mot1 rescue: -12; MsrA inhibitor: 1; PKA-R2B act: -8

How did c1ccc(-c2nc(-c3cccs3)[nH]c2-c2ccccc2)cc1 do in these assays?
PKA-R1A act: -4; MsrA act: -1; SUMO Mot1 rescue: -5; MsrA inhibitor: 2; PKA-R2B act: 0

What do the screens show for `CCc1cc2c(=O)c(-c3nc4ccccc4n3C)c(C)oc2c(CN2CCN(C)CC2)c1O`?
SUMO Mot1 rescue: -9

Results for O=C(COC(=O)c1cncc(Br)c1)NCc1ccco1 ?
PKA-R1A act: -16; MsrA act: -1; SUMO Mot1 rescue: 414*; MsrA inhibitor: 1; PKA-R2B act: -1

How did O=C(O)c1cccc(-c2ccc(/C=N/Nc3ccc([N+](=O)[O-])cc3)o2)c1 do in these assays?
PKA-R1A act: -13; MsrA act: -4; SUMO Mot1 rescue: 311*; MsrA inhibitor: 1; PKA-R2B act: -5

What do the screens show for `Cc1c(NC(C)c2ccccc2O)c(=O)n(-c2ccccc2)n1C` (stereo unspecified)?
PKA-R1A act: -10; MsrA act: -2; SUMO Mot1 rescue: 14; MsrA inhibitor: -1; PKA-R2B act: -4

What do the screens show for `NS(=O)(=O)c1ccc(-c2ccc(/C=N/NC(=O)c3ccc([N+](=O)[O-])cc3)o2)cc1`?
PKA-R1A act: -9; MsrA act: -7; SUMO Mot1 rescue: 311*; MsrA inhibitor: 4; PKA-R2B act: -10

What do the screens show for `COc1ccc(-c2csc(Nc3ncccn3)n2)cc1C`?
PKA-R1A act: 4; MsrA act: -3; SUMO Mot1 rescue: -3; MsrA inhibitor: 1; PKA-R2B act: -1
